# Source: PubChem BioAssay
# Marburg entry inh: qHTS for inhibitors of binding or entry into cells for Marburg Virus. Marburg virus pseudotyped entry inhibition, cell reporter. Potency, µM (top dose mostly 37.8 µM), without a hit: at the top dose activity change, negative = inhibition, hits mostly inhibitors. actives 1.8% (n = 300,000). AID 540276, 2011; calls by dose curve; tested in HEK293 cells; also: potency is read from the fitted curve at half-maximal effect; % is scaled to controls: 0 for no effect and ±100 for the full control effect
# Shiga toxin inh: A qHTS for Small Molecule Inhibitors of Shiga Toxin; Vero cells, Shiga toxin protein synthesis inhibition reporter; inhibition, % at 38.7 µM; actives 9.2% (n = 290,000); AID 2315, 2010; in the data active = inhibition mostly above about 28%, no sharp cut-off; inactive = mostly below about 43%; also: 0% is about no effect
# Pf growth 96h: Primary qHTS for delayed death inhibitors of the malarial parasite plastid, 96 hour incubation. actives 6.9% (n = 320,000). AID 504834, 2011. Potency, µM (top dose mostly 28.7 µM), for inactives: at the top dose activity change, negative = inhibition, hits mostly inhibitors. P. falciparum luciferase reporter growth, 96 h; also: potency is read from the fitted curve at half-maximal effect; % is scaled to controls: 0 for no effect and ±100 for the full control effect
#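 P. falciparum expressing integrated firefly luciferase, in erythrocytes at 2% hematocrit, 0.05% parasitemia, incubated with compounds 96 h at 37 C, 5% CO2. Growth inhibition read as loss of luminescence; two-generation exposure targets delayed-death apicoplast inhibitors.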
# CHX counter: Cycloheximide Counterscreen for Small Molecule Inhibitors of Shiga Toxin | max response, % | cell reporter, cycloheximide protein synthesis inhibition counterscreen | actives 12% (n = 300,000); in the data active = max response mostly above about 13%, no sharp cut-off; inactive = mostly below about 14%; also: read at 38.3 µM for the half of the compounds with a filed dose; 0% is about no effect
# Pf growth 48h: Primary qHTS for delayed death inhibitors of the malarial parasite plastid, 48 hour incubation. P. falciparum luciferase growth in erythrocytes, 48 h. Potency, µM (series often up to 28.7 µM), inactives show at the highest dose activity change, negative = inhibition, hits mostly inhibitors. actives 5.9% (n = 310,000). AID 504832, 2011; also: potency is read from the fitted curve at half-maximal effect; % is scaled to controls: 0 for no effect and ±100 for the full control effect
#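 First compound was added to culture medium, then infected red cells at 0.1% parasitemia and 2% hematocrit (final). After incubation at 37 C under 5% CO2, luciferase detection reagent was dispensed and light output recorded.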
# LASV entry inh: qHTS for Inhibitors of binding or entry into cells for Lassa Virus | Lassa virus pseudotype entry inhibition, cell reporter | Potency, µM (titrated, usually from 37.9 µM), without a hit: at the top dose activity change, negative = inhibition, hits mostly inhibitors | actives 1.2% (n = 300,000); calls by dose curve; tested in HEK293 cells; also: potency is read from the fitted curve at half-maximal effect; % is scaled to controls: 0 for no effect and ±100 for the full control effect; nearly all actives have a fitted effect of over 50% in size
# * hit, by the source's call; i = inactive; ? = inconclusive; · = no result given; + = active, no number; [ ] = another dose, or the depositor's remark. The list is not random: actives were taken first. Their share in the collection is about 19%. Unless noted, calls follow the shape of the dose curve; as a rule, active = well fitted inhibition curve with a large enough effect; inconclusive = small, poorly fitted or top-dose-only effect, or another doubt; inactive = no such curve, though single readings can be large or run the other way.
SMILES,Marburg entry inh,Shiga toxin inh,Pf growth 96h,CHX counter,Pf growth 48h,LASV entry inh
Cc1ccc(CNC(=O)/C=C/c2ccc(S(=O)(=O)NCc3ccco3)cc2)cc1,-18%,40*,?,21*,-15%,?
COc1ccc(CCNC(=O)CN(c2ccc(C)cc2)S(=O)(=O)c2c(C)noc2C)cc1OC,-6%,-22,?,-4,?,-21%
COc1ccc(CN2CSC(=S)N(Cc3ccc(OC)cc3)C2)cc1,·,-4,?,-2,12µM*,·
CC(=O)Nc1ccc(C(=O)OCC(=O)/C(C#N)=C(\C)N)cc1,18%[46.1 µM],16,47%,25*,38%,18%
O=C(Nc1ccc(N2CCCC2)c(Cl)c1)c1ccc([N+](=O)[O-])o1,8.9µM*,+,?,90*,?,?
CCOC(=O)c1ccc(NC(=O)CC2C(=O)N(c3cccc(C)c3)C(=O)N2CCOC)cc1 (stereo unspecified),?,·,·,·,·,8%[46.1 µM]
COc1ccc(CNC(=O)c2ccccc2C(=O)O)cc1,9%,-1,-2%,1,1%,3%
COC(=O)C1=NN(C(=O)c2cccc(Br)c2)C(O)(c2ccc(Cl)cc2)C1 (stereo unspecified),·,-9,-15%,-1,17%,·
O=C(NC1CCCCCC1)C1CCC(=O)N(Cc2ccccc2F)C1 (stereo unspecified),-2%,26,?,27*,?,-6%
O=C(NCCN1CCOCC1)/C(=C\c1ccccc1F)NC(=O)c1ccccc1,·,-12,-38%,-6,10%,·
C/C(CC(=O)NC1CCCCC1)=N\NC(=O)c1ccc(Br)cc1,27%[46.1 µM],54,-5%,23,46%,·
CN(C(=O)c1ccccc1C(=O)OCC(=O)c1ccc(Br)cc1)c1ccccc1,-24%,·,12µM*,·,?,-50%
COc1ccc(C(=O)NCC(=O)Nc2cccc(S(=O)(=O)N3CCCC3)c2)cc1,20%,·,·,·,·,-4%
O=[N+]([O-])c1ccc(Nc2nc(N3CCOCC3)nc(N3CCOCC3)n2)cc1,?,·,·,·,·,10%
C=C(C)COc1ccc(-c2nc(N)ncc2-c2ccc(Cl)cc2)c(O)c1,·,-7,?,-2,13µM*,·
COc1cccc(NC(=S)NCc2ccccc2)c1,·,33*,3%,22*,?,·
CCOCCCNC(=S)N1CCN(c2nc(-c3ccccc3)cs2)CC1,·,-11,-24%,-2,-25%,·
CCOC(=O)c1cnc2ccc(C)cc2c1NCCN1CCOCC1,·,-4,14%,6,12µM*,·
O=C(COC(=O)/C=C/c1ccco1)Nc1ncc(Cl)cc1Cl,5%,22,33%,1,23%,1%
Cc1ccc(S(=O)(=O)Cn2nnnc2C(CC(C)C)N2CCN(C(=O)c3ccco3)CC2)cc1 (stereo unspecified),?,-14,1.7µM*,-6,12µM*,?
CC(C)CC(=O)NCC(C)NC(=O)CC(C)C (stereo unspecified),-5%,6,15µM*,-1,13%,18%
Cc1ccc(CNC(=O)N2CCN(S(=O)(=O)c3ccccc3)CC2)cc1,?,-7,14%,-1,27%,?
COc1ccc(/C=N/NC(=O)CCc2ccccc2)cc1O,?,-6,?,19,10%,?
C=CCn1cc(C(=O)NCc2ccc3c(c2)OCO3)c(=O)c2cc(S(=O)(=O)N(CC)CC)ccc21,?,-8,?,-3,12µM*,0.71µM*
COc1ccc(N(CC(O)Cn2c3ccccc3c3ccccc32)S(=O)(=O)c2ccccc2)cc1 (stereo unspecified),?,-8,10µM*,-6,?,-4%
SMILES,Marburg entry inh,Shiga toxin inh,Pf growth 96h,CHX counter,Pf growth 48h,LASV entry inh
CC(C(=O)Nc1ccc([N+](=O)[O-])cc1Cl)N1CCN(S(=O)(=O)c2cccs2)CC1 (stereo unspecified),-21%,·,?,·,12µM*,?
COc1ccc(C(=O)O)cc1S(=O)(=O)Nc1cccc(C(F)(F)F)c1,-1%,-7,6%,2,35%,8%
COC(=O)c1c(-c2ccc(Cl)cc2)noc1N1CCN(c2cccc(OC)c2)CC1,·,·,·,·,·,12%[46.1 µM]
Cc1cc(/C=c2\sc3nc4ccccc4n3c2=O)c(C)n1-c1ccc(C(=O)O)cc1,8%[46.1 µM],6,58%,9,16%,15%
COc1cc(C2NC(=O)NC(O)(C(F)(F)F)C2C(=O)c2ccc(Cl)cc2)ccc1O (stereo unspecified),-2%,12,45%,10,6%,?
COc1ccc(OC)c(C(=O)CSc2nnc(Cc3cccs3)n2CCc2ccccc2)c1,?,-15,13µM*,26,12µM*,?
NC(=O)c1cc([N+](=O)[O-])ccc1Nc1ccccc1,·,·,47%,·,25%,·
CC(NC(=O)COC(=O)c1ccc(CO)cc1)C1CC2CCC1C2 (stereo unspecified),·,·,30%,·,?,·
Cc1cccc(C(=O)Nc2cc(S(=O)(=O)N3CCOCC3)ccc2N2CCCCC2)c1,?,·,?,·,7.4µM*,?
COc1ccc(-c2csc(NC(=S)NC(=O)/C=C/c3ccc(C(C)C)cc3)n2)cc1OC,?,14,?,23*,?,-5%[46.1 µM]
Cc1cc(=O)oc2c1c(C)nn2-c1cccc(Cl)c1,?,-4,3%[5.75 µM],-4,2%,6%[46.1 µM]
Cc1ccc2nc(CSc3nnc4ccccn34)cc(=O)n2c1,11%[46.1 µM],66,83%,25,48%,17%
CCc1ccc(NC(=O)c2sccc2-n2cccc2)cc1,4%,55,118%,19*,?,7%
COc1ccccc1N(CN1CCCC1=O)C(=O)c1ccccc1F,17%,0,·,-4,0%,-4%
CCOC(=O)c1c(-n2c(C)cc(C=O)c2C)sc2c1CCCC2,12µM*,-2,?,-3,?,9.2µM*
O=[N+]([O-])c1ccc2c(c1Nc1ccccc1)=NC1(CCCCC1)N=2,11%,9,?,12,-9%,3%
O=C(NCCN1CCCC1)c1ccc2c(c1)N(Cc1cccc(Cl)c1)C(=O)c1ccccc1S2(=O)=O,·,-8,0%,-1,8.3µM*,·
COc1ccccc1N1CCN(Cc2ccco2)CC1,?,26,-1%[5.75 µM],16,2.3µM*,14%
COC(=O)C1=C(N)N(c2ccccc2C(F)(F)F)C2=C(C(=O)CCC2)C1c1ccc2c(c1)OCO2 (stereo unspecified),-26%,-10,7.4µM*,-2,3.7µM*,-29%
CC(=O)OC1CCC2(C)C(CCC3C2CC(=NO)C2(C)C(C(C)OC(C)=O)CCC32)C1 (stereo unspecified),-12%,·,·,·,·,-23%
CCCN(CC(=O)Nc1ccccc1C)C(=O)COC(=O)CSc1ccc([N+](=O)[O-])cc1,-3%,·,20%,·,?,11%
Cc1ccc(S(=O)(=O)N2CCC(=O)N2)cc1,11%,-13,4%,-6,3%,2%
Cc1ccc(C(=O)C[n+]2cc(-c3ccc(C)cc3)n3c2CCCCC3)cc1,?,66,0.41µM*,-5,0.41µM*,?
Fc1cccc(CSc2nc3ncccc3[nH]2)c1,4%,94*,12µM*,51*,?,2%
CSCc1ccc(C(=O)NC(C)c2ccc(-n3ccnc3)cc2)cc1 (stereo unspecified),·,16,?,18*,-5%,·
COCCNC(=S)N1CCC(c2nc(-c3ccc(N(C)C)cc3)no2)CC1,-10%,49,29%,24*,?,-19%
O=C(N/N=C1/CCCc2ccccc21)c1cc([N+](=O)[O-])cc([N+](=O)[O-])c1,·,-3,0%,-2,212%,·
